Here are results for 18 compounds from PubChem BioAssay (Tox21).

A number with no mark means an inactive call. Records with an inconclusive call do not appear. Calls of active or inactive are those of the source. Unless noted, calls come from the whole dose curve; as a rule, active = well fitted curve in the direction sought with a large enough effect in the repeat runs; inconclusive = weak or mixed curves; inactive = no such curve, though single readings can be large; an effect the other way counts as inactive or inconclusive.

Assay [1] can be described thus: qHTS assay to test for compound auto fluorescence at 535 nm (green) in HEK293 cells (AID 720680). In general terms: Quantitative high-throughput screening tests each substance at several concentrations.
Assay [2] can be described thus: qHTS assay to test for compound auto fluorescence at 460 nm (blue) in HEK293 cell free culture (AID 720681). Put shortly: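 Blue fluorescence (Ex 405/Em 460 nm, triamterene-equivalent) was read immediately after pin transfer of compound or DMSO into medium (DMEM, 10% FBS) without cells.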
Assay [3] in a line: qHTS assay to test for compound auto fluorescence at 535 nm (green) in HEK293 cell free culture (AID 720682). Put shortly: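 Intrinsic compound fluorescence is measured in culture medium containing 10% FBS, with excitation at 485 nm and detection at 535 nm, referenced to fluorescein.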
Assay [4] in a line: qHTS assay to test for compound auto fluorescence at 590 nm (red) in HEK293 cell free culture (AID 720683). In outline: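 Red-channel autofluorescence of compounds in culture medium (DMEM, 10% FBS), no cells, measured at 540/590 nm. Rose Bengal sodium is the reference fluorophore for equivalence.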
Assay [5] in a line: qHTS assay to test for compound auto fluorescence at 590 nm (red) in HepG2 cell free culture (AID 720684). Put shortly: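 Steps: dispense MEM/10% FBS medium, no cells; pin compound or DMSO vehicle; read red channel, Ex/Em 540/590 nm. Output given as Rose Bengal sodium equivalents.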
A short description of assay [6]: qHTS assay to test for compound auto fluorescence at 460 nm (blue) in HepG2 cell free culture (AID 720685). In outline:
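Compound (23 nL) or DMSO pinned into cell-free MEM with 10% FBS; blue fluorescence read at 405/460 nm excitation/emission, expressed as auto-fluorescence equivalency to triamterene.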

A short description of assay [7]: qHTS assay to test for compound auto fluorescence at 535 nm (green) in HepG2 cell free culture (AID 720686).
Assay [8] is described as follows: qHTS assay to test for compound auto fluorescence at 460 nm (blue) in HepG2 cells (AID 720687). In outline:
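Blue-channel autofluorescence (Ex/Em 405/460 nm, triamterene-equivalent) was measured after 1 hr compound exposure at 37 C, 5% CO2. Cells were HepG2, plated overnight at 37 C in MEM plus 10% FBS.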

The nature of assay [9]: qHTS assay to identify small molecule antagonists of the glucocorticoid receptor (GR) signaling pathway - cell viability counter screen (AID 720693). Note: nearly all actives have a fitted effect of over 55% in size.
Assay [10] is described as follows: qHTS assay for identifying genotoxic compounds that show differential cytotoxicity against isogenic chicken DT40 cell lines with known DNA damage response pathways - wild type cell line (AID 743012). Note: nearly all actives have a fitted effect of over 60% in size. In outline:
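Parental DNA repair-proficient DT40 cells, 300 per well, were pre-incubated ~0.5 h at 37 C/5% CO2, pin-dosed with compounds in DMSO, then incubated 40 h. Viability was read as CellTiter-Glo luminescence after 30 min at room temperature.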

Assay [11] in a line: qHTS assay for identifying genotoxic compounds that show differential cytotoxicity against isogenic chicken DT40 cell lines with known DNA damage response pathways - Rev3 mutant cell line (AID 743014). Note: nearly all actives have a fitted effect of over 55% in size. Note: potency is the fitted concentration of half-maximal effect.
Assay [12] is described as follows: qHTS assay for identifying genotoxic compounds that show differential cytotoxicity against isogenic chicken DT40 cell lines with known DNA damage response pathways - Rad54/Ku70 mutant cell line (AID 743015). Note: nearly all actives have a fitted effect of over 60% in size.
A short description of assay [13]: qHTS assay to identify small molecule antagonists of the androgen receptor (AR) signaling pathway - cell viability counter screen (AID 743033; note: nearly all actives have a fitted effect of over 45% in size).
Assay [14] is described as follows: qHTS assay to identify small molecule antagonists of the androgen receptor (AR) signaling pathway using the MDA cell line - cell viability counter screen (AID 743041; note: nearly all actives have a fitted effect of over 45% in size). In outline: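 Cells were plated at 3,000 per well and left 5 h. Compounds in DMSO were then pinned in, followed by R1881. After 16 h at 37C, CellTiter-Fluor fluorescence gave viability.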
In assay [15] the target is Glucocorticoid receptor (Homo sapiens) (UniProt P04150). The assay is described as follows: qHTS assay to identify small molecule agonists of the glucocorticoid receptor (GR) signaling pathway (AID 720691; active = well fitted activation curve with a large enough effect in the signal ratio in the repeat runs, not every such curve was filed as active; the % refers to the signal ratio). Put shortly:
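GR-bla HeLa cells (beta-lactamase reporter under glucocorticoid response element) were plated 4 h at 37 C/5% CO2, given compounds in DMSO, and incubated 18 h at 37 C. LiveBLAzer B/G FRET substrate was added for 2 h at room temperature, then fluorescence intensity read.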

The target of assay [16] is Androgen receptor (Homo sapiens) (UniProt P10275). Nature of the assay: qHTS assay to identify small molecule antagonists of the androgen receptor (AR) signaling pathway (AID 743035; active = well fitted inhibition curve with a large enough effect in the signal ratio in the repeat runs, not every such curve was filed as active; the % refers to the signal ratio). In outline:
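HEK293 cells stably carrying a UAS-driven beta-lactamase reporter (AR-UAS-bla GripTite) were plated for 4 h at 37C, then given compound and the agonist R1881 and incubated 16 h. Reporter activity was read by LiveBLAzer B/G FRET fluorescence after 2 h at room temperature.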

Assay [17] has the same target. The assay is described as follows: qHTS assay to identify small molecule agonists of the androgen receptor (AR) signaling pathway (AID 743036; active = well fitted activation curve with a large enough effect in the signal ratio in the repeat runs, with a control signal flat, not every such curve was filed as active; the % refers to the signal ratio). Put shortly:
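Agonist activity was scored by beta-lactamase reporter fluorescence in stably transfected HEK293 cells exposed to compounds for 16 h at 37C and 5% CO2. Substrate loading took 2 h at room temperature.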

Assay [18] has the same target. The assay is described as follows: qHTS assay to identify small molecule agonists of the androgen receptor (AR) signaling pathway using the MDA cell line (AID 743040; note: nearly all actives have a fitted effect of over 20% in size). Put shortly:
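Cells plated, 5 h at 37C/0% CO2; compound or DMSO pinned; 16 h at 37C; ONE-Glo added; luminescence measured after 30 min at room temperature. Reporter line: MDA-kb2 with MMTV-luciferase responsive to AR and GR.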

The target is the same in assay [19]. Nature of the assay: qHTS assay to identify small molecule antagonists of the androgen receptor (AR) signaling pathway using the MDA cell line (AID 743042; note: nearly all actives have a fitted effect of over 55% in size). Put shortly: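 Antagonist mode: compounds plus R1881 agonist added to MDA-kb2 AR-luc cells, incubated 16 h at 37C. Luciferase reporter luminescence quantified, with multiplexed CellTiter-Fluor readout for cell viability.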

Assay [20] addresses Glucocorticoid receptor (Homo sapiens) (UniProt P04150). The assay is described as follows: qHTS assay to identify small molecule antagonists of the glucocorticoid receptor (GR) signaling pathway (AID 720692; active = well fitted inhibition curve with a large enough effect in the signal ratio in the repeat runs, not every such curve was filed as active; the % refers to the signal ratio). Put shortly: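 GR-bla HeLa cells (beta-lactamase reporter under glucocorticoid response element) were pre-plated 4 h at 37 C, treated with compounds plus 5 nM dexamethasone (final) for 18 h, then read by LiveBLAzer B/G FRET fluorescence after 2 h.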
% is set by controls: 0 for no effect and ±100 for the full control effect.

Glucocorticoid receptor (Homo sapiens), sequence (P04150 whole entry, looked up): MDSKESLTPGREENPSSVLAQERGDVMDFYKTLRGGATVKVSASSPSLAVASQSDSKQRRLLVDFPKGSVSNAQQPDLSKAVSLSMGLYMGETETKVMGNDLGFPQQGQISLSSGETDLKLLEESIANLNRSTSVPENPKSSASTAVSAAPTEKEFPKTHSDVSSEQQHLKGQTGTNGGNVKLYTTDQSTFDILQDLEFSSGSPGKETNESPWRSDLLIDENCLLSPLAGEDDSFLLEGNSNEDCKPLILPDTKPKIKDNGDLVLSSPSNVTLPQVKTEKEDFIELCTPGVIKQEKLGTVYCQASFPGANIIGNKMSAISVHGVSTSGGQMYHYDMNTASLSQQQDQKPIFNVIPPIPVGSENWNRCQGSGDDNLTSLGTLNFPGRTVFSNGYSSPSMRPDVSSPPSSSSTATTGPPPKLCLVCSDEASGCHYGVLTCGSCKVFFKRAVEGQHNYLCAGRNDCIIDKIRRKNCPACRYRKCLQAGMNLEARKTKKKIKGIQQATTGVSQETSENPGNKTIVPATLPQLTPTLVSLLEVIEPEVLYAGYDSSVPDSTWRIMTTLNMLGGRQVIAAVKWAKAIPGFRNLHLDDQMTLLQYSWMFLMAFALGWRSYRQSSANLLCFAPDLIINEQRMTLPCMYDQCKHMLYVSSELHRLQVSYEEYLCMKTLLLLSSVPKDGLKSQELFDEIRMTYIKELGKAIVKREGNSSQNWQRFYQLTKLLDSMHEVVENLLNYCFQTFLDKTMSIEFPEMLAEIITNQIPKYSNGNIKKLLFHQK
Androgen receptor (Homo sapiens), sequence (P10275 whole entry, looked up): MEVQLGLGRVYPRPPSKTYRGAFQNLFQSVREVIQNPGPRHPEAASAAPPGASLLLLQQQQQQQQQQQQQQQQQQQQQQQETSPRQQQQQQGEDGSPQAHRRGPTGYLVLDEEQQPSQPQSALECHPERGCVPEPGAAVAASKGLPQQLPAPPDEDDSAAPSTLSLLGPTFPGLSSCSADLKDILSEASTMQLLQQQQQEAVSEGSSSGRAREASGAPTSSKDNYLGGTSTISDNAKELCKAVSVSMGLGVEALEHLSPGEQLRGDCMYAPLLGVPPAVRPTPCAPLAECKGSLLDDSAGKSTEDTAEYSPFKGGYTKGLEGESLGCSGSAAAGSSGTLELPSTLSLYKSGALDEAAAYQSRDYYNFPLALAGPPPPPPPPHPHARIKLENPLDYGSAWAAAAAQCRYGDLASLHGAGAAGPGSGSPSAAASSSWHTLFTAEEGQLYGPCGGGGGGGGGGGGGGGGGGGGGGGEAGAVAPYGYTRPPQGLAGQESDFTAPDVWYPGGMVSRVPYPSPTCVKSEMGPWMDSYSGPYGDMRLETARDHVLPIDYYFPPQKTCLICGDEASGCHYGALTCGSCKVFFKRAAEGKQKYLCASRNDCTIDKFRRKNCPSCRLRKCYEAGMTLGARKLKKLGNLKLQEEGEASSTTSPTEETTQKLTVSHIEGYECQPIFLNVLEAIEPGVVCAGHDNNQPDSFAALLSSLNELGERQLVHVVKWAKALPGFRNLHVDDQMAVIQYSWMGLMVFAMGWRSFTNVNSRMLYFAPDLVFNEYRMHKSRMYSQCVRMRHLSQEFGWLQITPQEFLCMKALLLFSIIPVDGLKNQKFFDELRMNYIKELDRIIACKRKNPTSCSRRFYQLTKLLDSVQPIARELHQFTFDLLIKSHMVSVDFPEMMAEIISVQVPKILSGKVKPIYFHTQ

As for `O=P(O)(O)OCC(O)CO` (configuration not stated), the compound was called inactive in assay [1], in assay [2], in assay [3], in assay [4], in assay [5] and in assay [6]. The compound was classed as inactive in assay [7], in assay [8], in [13] and in [14]. In addition, the Potency result in assay [9], in [10], in [11] and in assay [12] was “inactive” throughout.
For the compound `CCCCCCCCCCCCOC(C)=O`, the compound was called inactive in assay [1], in assay [2], in assay [3], in [4], in assay [5] and in assay [6]. For the same compound, the compound was classed as inactive in [7], in [8], in assay [13] and in assay [14]. In addition, the Potency result in assay [9], in assay [10], in assay [11] and in [12] was “inactive” each time.
Take `CC1=CC[C@H](CC=O)C1(C)C`: the compound was called inactive in assay [1], in assay [2], in assay [3], in [4], in assay [5] and in assay [6]. Further, the call in assay [8], in assay [13] and in assay [14] was inactive. The Potency entry in assay [15], in assay [9], in assay [10] and in assay [12] was “inactive” throughout.
For `CC(CC(=O)O)CC(C)(C)C` (configuration not stated), the compound was classed as inactive in [1], in assay [2], in assay [3], in assay [4], in assay [5] and in assay [6]. Also, the call in assay [8], in assay [13] and in assay [14] was inactive. Also, the Potency result in assay [9], in assay [10], in assay [11] and in [12] was “inactive” throughout.
For `CCCCCCCCOC(C)=O`, the compound was called inactive in assay [1], in [2], in [3], in [4], in assay [5] and in assay [6]. The result in [8], in [13] and in assay [14] was inactive. The Potency result in assay [9], in assay [10] and in [12] was “inactive” throughout.
Regarding `CC(C)SCc1ccco1`, the compound was called inactive in assay [1], in assay [2], in assay [3], in assay [4], in assay [5] and in [6]. In addition, the compound was called inactive in assay [8], in assay [13] and in assay [14]. In addition, the Potency result in [10] and in assay [11] was “inactive” each time.
For `CC(=O)OC(C(=O)c1ccccc1)c1ccccc1` (configuration not stated), the call in [1], in [2], in assay [3], in assay [4], in [5] and in [6] was inactive. Further, the call in [8], in [13], in [17], in assay [18], in assay [14] and in [19] was inactive. For the same compound, the Potency entry in [15], in assay [9], in assay [10], in assay [11], in assay [12] and in assay [16] was “inactive” in each case.
As for `Cc1ccccc1C`, the result in [1], in assay [2], in assay [3], in [4], in assay [5] and in assay [6] was inactive. Moreover, the compound was called inactive in [8], in assay [13] and in assay [14]. Also, the Potency result in assay [15], in assay [9], in [10], in assay [11] and in assay [12] was “inactive” each time.
Take `CCN(CCO)c1cccc(C)c1`: the compound was called inactive in [1], in assay [2], in [3], in [4], in assay [5] and in [6]. The compound was called inactive in assay [8], in [13] and in assay [14]. Moreover, the Potency entry in [9] and in assay [10] was “inactive” throughout.
In the case of `CCOC(=O)CC#N`, the compound was classed as inactive in assay [1], in assay [2], in assay [3], in assay [4], in [5] and in [6]. The call in assay [8], in [20], in [13] and in [14] was inactive. For the same compound, the Potency entry in assay [15], in assay [9], in [10], in assay [11] and in assay [12] was “inactive” throughout.
In the case of `CO[Si](CCCS)(OC)OC`, the result in [1], in assay [2], in assay [3], in assay [4], in [5] and in assay [6] was inactive. Further, the call in assay [8], in assay [20], in assay [13] and in [14] was inactive. For the same compound, the Potency entry in [15], in [9], in assay [10], in [11] and in [12] was “inactive” each time.
Regarding `Cc1oc(=O)oc1CN1CCN(c2cc3c(cc2F)c(=O)c(C(=O)O)c2n3C(C)S2)CC1` (configuration not stated), the compound was classed as inactive in assay [1], in assay [2], in [3], in assay [4], in assay [5] and in assay [6]. The call in assay [7], in assay [8], in assay [13] and in assay [14] was inactive. The Potency result in [9] is “inactive”.
In the case of `O=C(O)/C=C/c1ccccc1`, the result in [1], in assay [2], in [3], in [4], in [5] and in assay [6] was inactive. The call in [8], in [20], in [13] and in assay [14] was inactive. Besides, the Potency entry in assay [15], in assay [9], in assay [10], in [11] and in [12] was “inactive” throughout.
Take `CO/N=C(/C(=O)N[C@@H]1C(=O)N2C(C(=O)O)=C(Cn3nnc(C)n3)CS[C@H]12)c1csc(N)n1`: the compound was classed as inactive in assay [1], in assay [2], in assay [3], in assay [4], in assay [5] and in assay [6]. Further, the result in [8], in [20], in [13] and in assay [14] was inactive. The Potency entry in assay [15], in assay [9], in assay [11] and in assay [12] was “inactive” each time.
Consider `N#CCCOCCOCCC#N`, for which the result in assay [1], in assay [2], in assay [3], in [4], in assay [5] and in [6] was inactive. For the same compound, the compound was classed as inactive in assay [8], in assay [20], in [13] and in assay [14]. The Potency entry in [15], in assay [9], in [10] and in assay [12] was “inactive” in each case. The Potency in [11] is 61.1 µM (active).
As for `CCN(Cc1cccc(S(=O)(=O)O)c1)c1ccccc1`, the result in [1], in assay [2], in [3], in assay [4], in assay [5] and in [6] was inactive. Also, the compound was called inactive in assay [8], in assay [20], in [13] and in assay [14]. The Potency entry in [15] and in assay [9] was “inactive” each time.
`BrC/C=C/CBr`: the fluorescence, % of fluorescein in [1] is 0.0238% [at 18.6 µM]. The fluorescence, % of fluorescent control in [2] was -0.0065% [at 18.6 µM]; in assay [4], -0.0344% [at 18.6 µM]; in [6] it was -0.08% [at 18.6 µM]; in assay [8] it was 0.058% [at 18.6 µM]. In assay [3], the activity change is 0.0973% [at 18.6 µM]. For the same compound, in [5], the fluorescence, % of Rose Bengal is 0.0351% [at 18.6 µM]. The Potency result in [9], in [10], in [11] and in assay [12] was “inactive” each time. For the same compound, the result in assay [13] and in [14] was inactive.
For the compound `Cc1c(C(C)C)c(=O)n(-c2ccccc2)n1C`, the compound was classed as inactive in [1], in [2], in assay [3], in [4], in assay [5] and in [6]. The result in assay [8], in [13] and in [14] was inactive. Further, the Potency result in assay [9], in assay [10] and in assay [11] was “inactive” each time.
